# An excerpt weighted towards active compounds, which were near 1.5% of everything screened.
# FEN1 inhibitor – qHTS Assay for the Inhibitors of Human Flap endonuclease 1 (FEN1); P39748; Recombinant FEN1 flap cleavage, fluorescence, 15 min; Potency, µM (highest dose often 114 µM), without a hit: at the top dose activity change, negative = inhibition, actives largely listed as inhibitors; 0.35% of 390,000 active; AID 588795, 2011; further: potency means the concentration at half of the fitted maximal effect; nearly all actives have a fitted effect of over 65% in size
#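 FEN1 at 10 nM, compound pretreatment for 15 min (room temperature), 50 nM final substrate to initiate; endpoint reads at 0 and 15 min; DMSO-only plates used as vehicle background.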
# WRN inhibitor – qHTS for Inhibitors of WRN Helicase | Bifunctional 3'-5' exonuclease/ATP-dependent helicase WRN (Homo sapiens), Q14191 | WRN helicase unwinding, fluorescent forked duplex, kinetic | Potency, µM (titrated, usually from 114 µM), without a hit: top-dose activity change, negative = inhibition, actives largely listed as inhibitors | 0.46% of 360,000 active; further: potency means the concentration at half of the fitted maximal effect; nearly all actives have a fitted effect of over 55% in size
#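 Kinetic red-fluorescence monitoring (525/598 nm) tracks WRN helicase activity after 100 nM fluorophore-quencher forked duplex and 2 mM ATP are added to 20 nM enzyme pretreated 15 min at room temperature with compound.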
# Tb PFK block – qHTS Assay to Find Inhibitors of T. brucei phosphofructokinase; T. brucei PFK, ADP-Glo luminescence; Potency, µM (series often up to 57.5 µM), inactives show at the top dose activity, negative = inhibition, most hits filed as inhibitors; ATP-dependent 6-phosphofructokinase (Trypanosoma brucei brucei), O15648; 0.17% of 330,000 active;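 further: potency means the concentration at half of the fitted maximal effect; 0% = uninhibited 1x PFK enzyme wells and -100% = no-enzyme wells; nearly all actives have a fitted effect of over 60% in size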
#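 In TEA buffer at pH 8.0 with 5 mM MgCl2, enzyme (1.25 nM) converted F6P (0.5 mM) and ATP (0.1 mM) for 45 min at room temperature. ADP product was read by luciferase luminescence.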
# PI5P4Ka inh – qHTS for Inhibitors of phosphatidylinositol 5-phosphate 4-kinase (PI5P4K). max response, %. PI5P4Kalpha enzyme, ADP-Glo luminescence, 60 min; stronger effect = lower value. 1.2% of 330,000 active. Phosphatidylinositol 5-phosphate 4-kinase type-2 alpha (Homo sapiens), P48426; active means max response of -50% or lower; inconclusive means between -30% and -50%; inactive means -30% or higher; further: value at the top dose of about 77 µM
#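 Enzyme plus substrate dispensed, test compounds pinned in, then ATP (5 microM final) added. After 60 min at RT, ADP-Glo reagent 1 for 45 min and reagent 2 for 30 min preceded luminescence imaging.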
# TDP1 block – qHTS Assay for Inhibitors of Tyrosyl-DNA Phosphodiesterase (TDP1); 0.28% of 350,000 active; Potency, µM (titrated, usually from 130 µM), for inactives: at the top dose activity change, negative = inhibition, actives largely listed as inhibitors; recombinant TDP1, AlphaScreen DNA substrate cleavage; Tyrosyl-DNA phosphodiesterase 1 (Homo sapiens), Q9NUW8; further: potency means the concentration at half of the fitted maximal effect; nearly all actives have a fitted effect of over 40% in size
# Target sequence (Q9NUW8 whole entry, looked up): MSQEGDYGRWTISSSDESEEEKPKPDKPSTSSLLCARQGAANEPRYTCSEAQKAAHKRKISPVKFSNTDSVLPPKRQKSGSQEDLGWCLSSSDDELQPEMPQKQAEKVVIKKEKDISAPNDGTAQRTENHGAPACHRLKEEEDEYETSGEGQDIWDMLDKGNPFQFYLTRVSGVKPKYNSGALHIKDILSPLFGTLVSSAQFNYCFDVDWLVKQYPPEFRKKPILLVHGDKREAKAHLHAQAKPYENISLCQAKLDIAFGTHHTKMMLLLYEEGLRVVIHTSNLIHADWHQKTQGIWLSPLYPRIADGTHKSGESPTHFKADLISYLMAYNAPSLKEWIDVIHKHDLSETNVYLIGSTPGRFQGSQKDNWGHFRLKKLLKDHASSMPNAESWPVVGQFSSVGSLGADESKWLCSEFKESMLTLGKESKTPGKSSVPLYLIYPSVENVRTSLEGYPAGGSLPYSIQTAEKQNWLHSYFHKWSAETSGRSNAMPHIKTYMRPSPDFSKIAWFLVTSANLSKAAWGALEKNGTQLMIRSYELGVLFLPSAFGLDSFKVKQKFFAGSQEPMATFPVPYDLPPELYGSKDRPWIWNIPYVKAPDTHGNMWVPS
#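 E. coli-derived human Tdp1, 1 nM final. Cpd preinc 15 min RT; substrate 15 nM final, 5 min RT; AS bead mix 10 ug/ml final, 10 min RT. Signal loss = tyrosine-FITC cleavage. No-enzyme wells = max signal.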
# Tb PGK inh – qHTS Assay to Find Inhibitors of Phosphoglycerate Kinase | Phosphoglycerate kinase, glycosomal (Trypanosoma brucei brucei), P07378 | Potency, µM (top dose mostly 57.5 µM), for the others: at the highest dose activity change, negative = inhibition, usual class: inhibitors | AID 602233, 2012 | 0.043% of 380,000 active | PGK/GAPDH coupled, Kinase-Glo luminescence, 60 min; further: potency means the concentration at half of the fitted maximal effect; nearly all actives have a fitted effect of over 60% in size
#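 Recombinant glycosomal PGK reaction used 1,3-bisphosphoglycerate generated in-well by GAPDH (100nM final) in 100mM TEA pH 7.6, 5mM MgCl2, 0.01% Tween-20. After 60 minutes at room temperature, ATP was read by Kinase-Glo Plus luminescence end-point.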
# * hit, by the source's call; i = inactive; ? = inconclusive; . = not tested or not shown; ! = a repeat was not active; [ ] = remark or other dose. Unless noted, the call rests on the fitted dose curve; in most records, active means well fitted curve in the direction sought with a large enough effect; inconclusive means small, poorly fitted or top-dose-only effect, or another doubt; inactive means no such curve, though single readings can be large; an effect the other way counts as inactive or inconclusive. Unless noted, on the % scale 0 is the no-effect control and ±100 the full control effect.
SMILES,FEN1 inhibitor,WRN inhibitor,Tb PFK block,PI5P4Ka inh,TDP1 block,Tb PGK inh
CC(=O)N1CCOc2cc(S(=O)(=O)Nc3c(C)cccc3C(C)C)c(Cl)cc21,-1%,.,0%,.,8.9µM*,2%
Cc1cc(C(=O)O)ccc1-c1ccc(/C=C2\NC(=O)N(Cc3ccccc3Cl)C2=O)o1,?,50µM*,3%,-67*,-3%,?
Cc1sc2ccccc2[n+]1CC(=O)O,-5%,50µM*,18%,5,-2%,7%
CCc1nnc(NS(=O)(=O)c2ccc(NC(=S)NC(=O)/C=C/c3ccc(C(C)C)cc3)cc2)s1,?,89µM*,-6%,.,-10%,.
COc1ccc(N=C2S/C(=C\c3ccc(OC(C)C(=O)O)c(OC)c3)C(=O)N2CCc2c[nH]c3ccccc23)cc1 (centres undefined),?,-12%,-6%,-54*,8%,-7%
COc1ccc(-n2nc3c(=O)[nH][nH]c3cc2=O)cc1,?,?,1%,-17,45µM*,-15%
C=CCn1c(SCC(=O)NC(=O)NCc2ccco2)nc2sc(CC)cc2c1=O,-10%,-20%[11.6 µM],?,-50*,?,-15%
O=C(CCc1nnc2ccc(NCc3ccco3)nn12)Nc1ccccn1,7%,-3%[11.6 µM],?,-24,25µM*,?
CN(C)c1ccc(C(=O)c2ccc(O)cc2O)cc1,-1%,-4%,2%,-10,7%,-9%
N#Cc1nc(Nc2ccc3ccccc3c2)nc(NC2CCCC2)n1,.,.,.,.,0%,.
N#Cc1ccc(NS(=O)(=O)c2ccc3c(c2)CCC(=O)N3)cc1,.,.,.,.,1%,.
CCOc1ccc(C(=O)Nc2ccc3nc(Nc4cccc(C(F)(F)F)c4)cc(C)c3c2)cc1OCC,-3%,.,.,.,10%,-6%
Cc1sc2ccccc2[n+]1CC(=O)c1ccc(F)cc1,0%,.,.,.,.,.
O=[N+]([O-])c1ccc(S(=O)(=O)c2ccccc2)nc1,-15%,?,-29%,-3,.,i
O=C1c2c(O)cc(O)cc2O[C@@]12c1c(cc(O)c3c1O[C@H](c1ccc(O)cc1)[C@@H](O)C3)O[C@@H]2c1ccc(O)cc1,50µM*,-10%[11.6 µM],-5%,-22,1%,-4%
CC(C)OCCCN1CN(S(=O)(=O)c2cccc(Cl)c2)c2nc3ccccc3nc21,-23%,-6%,3%,15,5%,3%
O=C(CCCCn1c(=O)c2ccccc2n(CC(=O)Nc2cccc(F)c2)c1=O)NCc1ccccc1Cl,10%,.,.,.,0%,-11%
C[C@H]1CC[C@H]2C(=O)N3[C@H](c4ccc(Br)cc4)[C@@H](C)CC[C@H]3C(=O)N2[C@@H]1c1ccc(Br)cc1,.,.,.,.,7%[21 µM],.
CCc1nnc(NC(=O)C2CC(=O)N(C3CCCCC3)C2)s1 (centres undefined),0%,7%,-2%,-5,22µM*,i
COc1ccc(-c2nc3ccccn3c2Nc2ccccc2C)cc1,-21%,.,.,.,8%,.
COc1ccc(NC(=S)N(CCCN2CCOCC2)C(C)c2cc3cccc(OC)c3o2)cc1 (centres undefined),-11%,-7%,8%,3,-3%,-11%
O=S(=O)(c1ccc2c(c1)OCCO2)N1CCN(S(=O)(=O)c2ccc(F)cc2F)CC1,.,.,.,.,-20%,.
Cc1nc(C(C)Nc2ncnc3ccc(-c4ccc5c(c4)OCO5)cc23)cs1 (centres undefined),.,.,.,.,-16%,.
N#C/C(=C/c1ccco1)C(N)=S,-5%,-36%,-17%,-59*,.,-2%
O=C(NCc1ccccc1)C(c1ccccc1F)n1c(=O)c(-c2ccccc2)nc2ccccc21 (centres undefined),.,-11%,.,4,.,.
SMILES,FEN1 inhibitor,WRN inhibitor,Tb PFK block,PI5P4Ka inh,TDP1 block,Tb PGK inh
Cc1occc1CNc1ncnc2ccc(-c3ccc4c(c3)OCO4)cc12,.,.,.,.,4%,.
CCCCC/C=C/C=C1/C(=O)C=C[C@@H]1C/C=C\CCCC(=O)O,.,.,.,.,18µM*!,.
Clc1cccc(OCCn2ccnc2)c1,2%,1%,27µM*,3,7%,1%
CCOC(=O)c1ccc(NC(=O)CSc2nc3sc(C(=O)O)c(C)c3c(=O)[nH]2)cc1,-1%,-20%,19%,-81*,-1%,-3%
COc1ccc2c(c1)c(=O)oc1c(C)c(OCc3ccc(C(=O)O)cc3)ccc12,?,-10%,-3%,?,.,-11%
CCCCCCC(=O)N(O)C1CC(=O)N(c2ccc(Cl)cc2)C1=O (centres undefined),10%,79µM*,-11%,-26,10%,-1%
CCN(CCCN(C)C)c1ccc(/C=C/c2ccnc3ccccc23)cc1,50µM*,.,.,.,.,.
c1nc(NCc2ccc3c(c2)OCO3)c2[nH]cnc2n1,11%,.,.,.,1%,.
Cc1sc(-n2c(C)cc(/C=C3\SC(=S)NC3=O)c2C)c(C#N)c1C,?,56µM*,-5%,.,6%,-17%
COc1nccc(NCc2ccccc2)c1C#N,-11%,-12%,.,0,.,-3%
COC(=O)c1[nH]c2c(c1C)C(=O)CC(c1ccccc1)C2 (centres undefined),-12%,-11%,-1%,.,1%,.
N=C1/C(=C/c2coc3ccccc3c2=O)C(=O)N=C2SC(c3ccco3)=NN12,32µM*,40µM*,-2%,-78*,.,-8%
N#Cc1c(NC(=O)CCC(=O)O)sc2c1CCCCC2,0%,-30%,-9%,-74*,.,-1%
S=c1[nH]c(=S)c2[nH]cnc2[nH]1,-1%,.,.,.,.,.
CN(C)S(=O)(=O)c1cccc(NC(=S)NC(=O)c2ccco2)c1,10%,-11%,-1%,2,-2%,-8%
Cc1ccc(OCC(=O)N/N=C/C=C/c2ccco2)cc1,-8%,-12%[11.6 µM],0%,-64*,7%,-6%
CCSc1nnc(NC(=O)CC)s1,16%,-3%,3%,6,-4%,-2%
O=C(Nc1ccc(Br)cc1Cl)c1cnn2c1NC(=C1CC1)C=C2C(F)F,0%,.,.,.,.,.
Cc1coc2c1C(=O)C(=O)c1c-2ccc2c1CCCC2(C)C,?,-7%[11.6 µM],-8%,-52*,21%,-5%
